Laboratory results published in PubChem BioAssay (NCI).
About 83,000 compounds went through this panel and 20% of them were active in at least one assay; those are over-represented in the sample as a whole.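 Single-dose data. Exposure time 48 hours. Values below 10 considered active.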 Values without a mark were called inactive. The source made the active and inactive calls.

Tests used:
Assay in all cases: NCI-60 one-dose screen, 48 h (100 = growth as untreated, 0 = no growth, -100 = all killed)
Conditions in all cases: 10 µM unless noted
NCI-H23 lung = tested on: NCI-H23 lung
NCI-H226 lung = tested on: NCI-H226 lung
NCI-H322M lung = tested on: NCI-H322M lung
HOP-62 NSCLC = tested on: HOP-62 NSCLC
NCI-H460 lung = tested on: NCI-H460 lung
NCI-H522 lung = tested on: NCI-H522 lung
A549/ATCC NSCLC = tested on: A549/ATCC NSCLC
786-0 renal = tested on: 786-0 renal
COLO 205 colon = tested on: COLO 205 colon
DU-145 prostate = tested on: DU-145 prostate
K-562 leukemia = tested on: K-562 leukemia
MALME-3M melanoma = tested on: MALME-3M melanoma
MDA-MB-231 breast = tested on: MDA-MB-231 breast
RXF 393 renal = tested on: RXF 393 renal
SF-268 CNS = tested on: SF-268 CNS
SF-295 CNS = tested on: SF-295 CNS
SF-539 CNS = tested on: SF-539 CNS
UACC-257 melanoma = tested on: UACC-257 melanoma
M14 melanoma = tested on: M14 melanoma

Row | SMILES | growth (NCI-H23 lung) | growth (NCI-H226 lung) | growth (NCI-H322M lung) | growth (HOP-62 NSCLC) | growth (NCI-H460 lung) | growth (NCI-H522 lung) | growth (A549/ATCC NSCLC) | growth (786-0 renal) | growth (COLO 205 colon) | growth (DU-145 prostate) | growth (K-562 leukemia) | growth (MALME-3M melanoma) | growth (MDA-MB-231 breast) | growth (RXF 393 renal) | growth (SF-268 CNS) [%] | growth (SF-295 CNS) | growth (SF-539 CNS) | growth (UACC-257 melanoma) | growth (M14 melanoma)
1 | COc1ccc2nc3ccccc3c(NCc3ccc(Cl)cc3)c2c1 | 28.3% | 48.8% | 24.6% | 42.4% | 12.5% | 34.7% | 23.6% | -76.9% (active) | -61.9% (active) | 21.5% | -30.2% (active) | -81.6% (active) | 24.3% | -24.2% (active) | 53.5 | 25.8% | -5.77% (active) | -52.2% (active) | -86.1% (active)
2 | O=C(NNC(=O)c1cccc(Cl)c1)c1ccccc1 | 108% | 96.2% | 107% | 109% | 106% | 111% | 97.6% | 102% | 116% | 110% | 114% | 106% | 113% | 109% | 108 | 106% | 107% | 110% | 112%
3 | COc1ccc2c(c1)C1=NN(C(=O)CO)[C@H](c3ccc(OC(F)(F)F)cc3)[C@@H]1CC2 | 92.2% | 84.5% | 130% | 97.4% | 103% | 82.6% | 89.3% | 103% | 110% | 105% | 102% | 101% | 94.7% | -19.9% (active) | 94.8 | 90.4% | 93.2% | 123% | 115%
4 | COc1cc(C2CC(c3ccccc3)=NN2C=O)ccc1Oc1ccnc2cc(Cl)ccc12 (stereo not drawn) | 36.7% | 46.6% | 100% | 74.2% | 73.8% | 42.7% | 56% | 79.9% | 101% | 77.9% | 51.1% | 52.7% | 74.6% | 98.9% | 65.6 | 43.3% | 79.8% | 31.6% | 54.9%
5 | C#Cc1cccc(Nc2nc3cc([N+](=O)[O-])ccc3nc2Nc2ccc(O)cc2)c1 | 9.92% (active) | 50.3% | 16.8% | 21.4% | -24% (active) | -53.6% (active) | 11.3% | -11.7% (active) | -49.9% (active) | 23.3% | -30% (active) | 51.2% | -48.2% (active) | 54.8% | 27.3 | 1.66% (active) | 21.8% | 25.9% | -52.5% (active)
6 | COc1ccc(CNc2c3ccccc3nc3ccc(OC)cc23)cc1 | 21.4% | 33.8% | 23.5% | 34.1% | 6.48% (active) | 26.2% | 14.6% | 15% | -51.4% (active) | 20% | 0.27% (active) | 7.06% (active) | 23.6% | -2.57% (active) | 40.2 | 19.4% | 8.46% (active) | 6.58% (active) | 19.5%
7 | S=C(Nc1ccc(Cl)cc1)Nc1ccc(Cl)cc1 (tested in a mixture with another compound) | 1.65% (active) | 16.4% | 4.59% (active) | 6.8% (active) | -17.4% (active) | -27.9% (active) | 1.68% (active) | 22.1% | -95.7% (active) | 22.2% | 12.1% | -7.85% (active) | -58.7% (active) | 9.51% (active) | 23 | -6.55% (active) | 19.1% | -14.7% (active) | 19%
8 | O=C(NCCN1CCCCC1)n1cc(-c2ccncc2)c(-c2ccc(Cl)c(O)c2)n1 | 83.4% | 102% | 119% | 79% | 91.5% | 84.9% | 98.4% | 85.9% | 87% | 105% | 89.5% | -1.57% (active) | 74.5% | 68% | 89.8 | 120% | 91.3% | 58.9% | 27.5%
9 | COc1cc(/C=N/NC(=O)Cn2c(-c3ccc(C)o3)nc3ccccc32)ccc1OCc1ccccc1 | 91.1% | 84.4% | 85.7% | 89.8% | 91.5% | 73.6% | 72.9% | 99% | 102% | 105% | 65.5% | 115% | 78.7% | 85.6% | 76.1 | 91.7% | 103% | 89.5% | 85.2%
10 | C=C1C(=O)O[C@H]2[C@H]1CC/C(COC(=O)NCc1cccc(OC)c1)=C\CC[C@@]1(C)O[C@@H]21 | 73.4% | 67.3% | 90.6% | 65.6% | 55% | -70.3% (active) | 50.7% | -48.9% (active) | -71.3% (active) | 19.7% | 4.46% (active) | -26.4% (active) | 64.4% | -57.1% (active) | 58.2 | 71.5% | 21.4% | 25.4% | -7.62% (active)
11 | CCN(CC)c1ccc(/C=N/NC(=O)c2ccc(S(C)(=O)=O)cc2)c(O)c1 | 32.8% | 22.6% | 25% | 12.9% | 3.28% (active) | 9.91% (active) | 12.5% | 15.4% | 8.62% (active) | 24.5% | 12.4% | 14% | 43.2% | 28.6% | 21.8 | 21.4% | 4.01% (active) | -11.5% (active) | 3.37% (active)
12 | CCN1C(=O)N(CC)C2C1NN=c1s/c(=C\c3ccc(Br)cc3)c(=O)n12 (stereo not drawn) | 29.2% | 50.7% | 45.5% | 23.8% | 7.34% (active) | -49.9% (active) | 19.7% | 23.6% | -34.6% (active) | 6.46% (active) | 4.55% (active) | 52.2% | 25.9% | 40.5% | 36.1 | 17.4% | -5.08% (active) | 23.5% | 7.42% (active)
13 | c1ccc2oc(-c3cnc4nonc4n3)cc2c1 | 94.8% | 92.1% | 87.7% | 84.7% | 95.8% | 78.3% | 96.4% | 103% | 103% | 114% | 103% | 105% | 87.9% | 112% | 99.7 | 103% | 101% | 99.2% | 106%
14 | O=C1/C(=C/c2ccccc2)SC(=Nc2ccccc2)N1Nc1ccccc1 | 13.8% | -40.1% (active) | 26.9% | 39.4% | -25.2% (active) | -5.53% (active) | 15.5% | -31.4% (active) | 0.201% (active) | 22% | 4.55% (active) | -14.6% (active) | 12.1% | -58% (active) | 26.9 | 16.2% | 5.85% (active) | 10.5% | -59.3% (active)
15 | CC(=O)CC(c1ccc([N+](=O)[O-])cc1)c1c(O)c2ccccc2oc1=O (stereo not drawn) | 106% | 93.9% | 98.7% | 102% | 104% | 97.3% | 95.7% | 95.4% | 112% | 106% | 104% | 98.3% | 95.9% | 108% | 99 | 104% | 97.1% | 120% | 102%
16 | OCCN(CCO)c1ccc2ccccc2c1 | 101% | 103% | 93.6% | 90.6% | 107% | 73.4% | 97.7% | 111% | 106% | 103% | 106% | 102% | 108% | 125% | 96.8 | 98.9% | 96.7% | 110% | 90.7%
17 | CCOC(=O)c1cc(N)nc2ccccc12 | 99.2% | 102% | 156% | 94.7% | 96.3% | 101% | 122% | 102% | 112% | 104% | 91.1% | 139% | 107% | 109% | 91.1 | 100% | 97.8% | 115% | 108%
